Bioassay records as filed in PubChem BioAssay.
Only some compounds are listed: those with a hit (about 13% of all), similar ones and a draw of the others.
Pf growth 96h: inhibits malaria parasite growth, 96 h; P. falciparum luciferase reporter growth, 96 h; 320,000 tested, 6.9% active; Potency, µM (top dose mostly 28.7 µM), without a hit: at the top dose activity change, negative = inhibition, actives largely listed as inhibitors; also: potency is read from the fitted curve at half-maximal effect
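Readout is luminescence from an integrated firefly luciferase in P. falciparum. Red cells, 2% hematocrit and 0.05% parasitemia final, were cultured with compound through two parasite generations (96 hours) at 37 C, 5% CO2.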
HCMV antiviral: inhibitors of human cytomegalovirus | HFF cells, HCMV-luciferase reporter, 72 h; hits give low values | activity change, negative = inhibition, % at 57.5 µM | 410,000 tested, 4.5% active; in the data active = activity change below about -60%; inconclusive = no clear call, values can overlap the other calls; inactive = above about -39%
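HFF cells seeded 16 h at 37C, treated with compounds, infected with luciferase-reporter HCMV at MOI 1 PFU/cell; luciferase read at 72 h post infection, normalized to buffer-only and Salinomycin controls.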
HCV inh: blocks hepatitis C virus; Huh7.5.1 HCVcc-Cre infection, luciferase reporter, 44 h; Potency, µM (highest dose often 41.8 µM), without a hit: top-dose activity change, negative = inhibition, usual class: inhibitors; 340,000 tested, 3.4% active; also: potency is read from the fitted curve at half-maximal effect
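After 44 h co-culture of compound, cells and HCVcc-Cre (~0.5 moi), substrate is added for 15 min at room temperature and luciferase measured over 15 sec. Cells were seeded at 1,000/well and pre-cultured 4 h.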
Pf growth 48h: P. falciparum growth inhibition at 48 hours (one generation); Potency, µM (series often up to 28.7 µM), for inactives: at the highest dose activity change, negative = inhibition, usual class: inhibitors; P. falciparum luciferase growth in erythrocytes, 48 h; 310,000 tested, 5.9% active; also: potency is read from the fitted curve at half-maximal effect
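Parasite viability was followed by luminescence of a genomically integrated firefly luciferase. Cultures held 0.1% parasitemia at 2% hematocrit (final), incubated under 5% CO2 at 37 C.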
Starred values were filed as active, the others as inactive; ? = inconclusive; . = no result shown; [ ] = dose if it differs, or a comment. Unless noted, calls follow the shape of the dose curve; as a rule, active = well fitted inhibition curve with a large enough effect; inconclusive = small, poorly fitted or top-dose-only effect, or another doubt; inactive = no such curve, though single readings can be large or run the other way. % is scaled to controls: 0 for no effect and ±100 for the full control effect.

SMILES	Pf growth 96h	HCMV antiviral	HCV inh	Pf growth 48h
Cc1cc2cc(CN(Cc3ccc4c(c3)OCO4)C(=O)c3cnccn3)c3nnnn3c2cc1C	.	-11	?	-5%
CCN(CC)S(=O)(=O)c1ccc(N2CCOCC2)c(NC(=O)COc2ccccc2C)c1	2.9µM*	?	?	1.9µM*
FC(F)(F)c1cnc(N2CCCN(C(=S)Nc3ccccc3)CC2)c(Cl)c1	1.9µM*	-85*	?	1.7µM*
Cc1cc(C)cc(N(CCC#N)C(=O)CSC2=Nc3ccccc3C3CC=NN23)c1 (stereo not drawn)	12µM*	5	-17%	13µM*
O=C(Nc1ccc(-c2cn3cccnc3n2)cc1)c1ccccc1F	.	8	.	.
Cc1ccc(-n2c(C)nc3c(cnn3-c3ccc(F)cc3)c2=O)cc1	12%	-83*	?	-25%
CCS(=O)(=O)N1CCc2cc(C(=O)Nc3ccc(OC)c(Cl)c3)ccc21	.	-2	.	.
Cc1ccc(N(C(=O)C(F)(F)F)C(C(=O)NC2CCCCC2)c2cccs2)cc1 (stereo not drawn)	?	-38	15%	?
C=CCC1C=CCC(CC=C)N1C(=O)c1ccccc1[N+](=O)[O-] (stereo not drawn)	?	-24	18µM*	?
CC(C)COP(=O)(c1ccc(N(C)C)cc1)C(O)c1ccccc1F (stereo not drawn)	-15%	-6	3.5µM*	-9%
C/C(N)=C(/C#N)C(=O)CSc1nc2cc(Cl)ccc2c(=O)n1Cc1ccco1	0%	?	14µM*	0%
Cc1ccc(Cn2c(=O)n(CC3CCC(C(=O)N4CCC(C)CC4)CC3)c(=O)c3sccc32)cc1 (stereo not drawn)	.	1	.	.
CC(Sc1nc(-c2ccccc2)cc(C(F)(F)F)n1)C(=O)N1CCOCC1 (stereo not drawn)	1.7µM*	-35	?	?
Cc1ccc(S(=O)(=O)Nc2ccccc2NS(=O)(=O)c2ccc(C)cc2)cc1	.	1	.	.
CCn1c2ccc(/C(C)=N\O)cc2c2cc(/C(C)=N\O)ccc21	5%	5	10µM*	?
COc1ccc(NC(=O)c2cccs2)cn1	102%	34	5%	18%
CSc1nnc(C(C)(C)C)c(=O)n1/N=C/c1ccc(C(C)C)cc1	34%	-63*	10%	?
COc1ccc(S(=O)(=O)c2c(SC)nn(CC(=O)Nc3ccc(C)c(Cl)c3)c2N)cc1	.	-11	.	.
CCOC(=O)Cn1c(=O)cc(-c2ccccc2)c2c(C)nn(C)c21	.	8	.	.
O=C(N1CCN(Cc2ccccc2)CC1)C(Cl)(Cl)Cl	44%	-17	10%	10µM*
CCc1ccccc1NC(=O)c1cc2nc(-c3ccc(OC)c(OC)c3)cc(C(F)(F)F)n2n1	.	6	.	.
CCNCc1cc(Cl)c(OCc2ccccc2)c(OCC)c1	-4%	?	?	0%
COc1ccc(/C=C/C(=O)c2ccccc2)c(OC)c1	4%	-11	-17%	161%
Cc1cccc(OCC(=O)Nc2ccc(OCc3cc(=O)n4cc(C)ccc4n3)cc2)c1	.	11	.	.
Cc1cccc2cc(CN(Cc3ccco3)C(=O)Nc3cccc(C#N)c3)c(Cl)nc12	13µM*	-31	?	9.3µM*
SMILES	Pf growth 96h	HCMV antiviral	HCV inh	Pf growth 48h
COc1ccc([C@H]2CC(=O)C=C(c3ccccc3Oc3ccccc3)C2)cc1	?	5	?	10µM*
CCCOP(=O)(c1ccc(N(C)C)cc1)C(Nc1ccccc1)c1ccc(N(C)C)cc1 (stereo not drawn)	8.3µM*	14	?	2.6µM*
COc1ccc(OC)c(NC(=O)N2CCN(S(=O)(=O)c3ccc4c(ccn4C)c3)CC2)c1	.	9	.	.
Cc1ccccc1NC(=O)n1ncc2cc(Cl)ccc21	-29%	16	9%	35%
COCCOc1cc(NC(=O)c2cccc(OC)c2)c(Cl)cc1Cl	?	-18	?	12µM*
CCOc1ccc(NC(=O)Cn2nnc(C(=O)OC)c2C(=O)OC)cc1	.	-2	.	.
COc1cc(C(=O)N2CCc3ccccc32)cc(OC)c1OC	-6%	28	0%	16%
Cc1cccc(CS(=O)(=O)Cc2ccc(C(=O)NCc3ccc(Cl)cc3)o2)c1	.	-16	.	.
CCOc1cccc(C(=O)N(Cc2ccc(F)cc2)Cc2ccco2)c1	.	16	.	.
Cc1ccc(C(C)C)c(OCc2nn(CC(=O)c3ccc(Cl)cc3)c3[n+]2CCCCC3)c1	?	-112*	?	12µM*
C#Cc1ccc([C@H]2C=C(C(=O)OCC=C)O[C@@H](OCCCCO)C2)cc1	.	-67*	11%	.
O=C(Nc1ccccc1)c1nc[nH]c1C(=O)N1CCN(c2ccccc2)CC1	?	?	-9%	-21%
CCOc1cc(/C=N\NC(=O)c2ccc(NC(=O)C(C)(C)C)cc2)ccc1OC(=O)c1ccc(C)cc1	16%	-5	22%	.
O=C(COC(=O)c1cc(-c2cccs2)nc2ccccc12)c1ccc(Br)cc1	.	7	.	.
COc1ccccc1Nc1nc(-c2sc(NC(=O)c3ccco3)nc2C)cs1	9.3µM*	1	?	12µM*
O=C1CN(C(=O)CSc2nnnn2-c2ccc(Cl)cc2)c2ccccc2N1	54%	2	-6%	4.7µM*
CCc1ccc2nc(Nc3ccc(OC)cc3OC)c(C#N)cc2c1	3%	-7	3.5µM*	14%
O=C(NC1CCCCC1)C(c1ccccc1)N(Cc1ccc2c(c1)OCO2)C(=O)c1cnsn1 (stereo not drawn)	-61%	-36	4%	9.3µM*
COc1ccccc1NS(=O)(=O)c1ccc(N2CCOCC2)c(NC(=O)c2ccco2)c1	?	-25	11µM*	-27%
